Data as given in ChEMBL document CHEMBL3988442, “University of Dundee, Small-Polar-MMV Screening Library” (2021).

Columns and labels:
[1] = biological target: T1, Aspartate--tRNA(Asp/Asn) ligase (Mycobacterium tuberculosis (strain ATCC 25618 / H37Rv)) (UniProt P9WFW3); test: Assay for Asp RNA synthetase-1 from Mycobacterium tuberculosis; format: functional; set-up: scale not given: direction of the effect not stated beside the values; settings: 30 µM; note: in the data most compounds retested in dose-response had high values
T1 sequence (whole entry): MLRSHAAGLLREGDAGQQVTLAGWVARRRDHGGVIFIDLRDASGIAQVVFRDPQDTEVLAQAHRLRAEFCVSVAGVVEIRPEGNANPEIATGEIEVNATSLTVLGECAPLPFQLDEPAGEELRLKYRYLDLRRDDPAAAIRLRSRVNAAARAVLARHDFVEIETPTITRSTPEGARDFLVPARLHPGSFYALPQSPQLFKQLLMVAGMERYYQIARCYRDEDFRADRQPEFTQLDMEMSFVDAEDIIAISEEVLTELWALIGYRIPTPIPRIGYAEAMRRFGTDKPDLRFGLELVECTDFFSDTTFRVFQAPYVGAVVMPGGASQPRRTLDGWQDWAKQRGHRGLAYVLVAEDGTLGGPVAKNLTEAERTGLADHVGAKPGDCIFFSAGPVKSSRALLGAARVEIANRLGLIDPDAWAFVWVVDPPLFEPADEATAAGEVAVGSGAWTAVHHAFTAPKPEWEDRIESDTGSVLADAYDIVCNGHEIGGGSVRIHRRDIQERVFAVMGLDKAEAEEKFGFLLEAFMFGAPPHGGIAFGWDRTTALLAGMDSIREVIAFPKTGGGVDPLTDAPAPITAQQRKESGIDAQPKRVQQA

[2] = biological target: Shiga toxin 2 (Escherichia coli O157:H7) (UniProt P09385+P09386); test: E. coli 0.157:H7 Shiga Toxin SOP - stx2 screening assay; format: functional; set-up: scale not given: direction of the effect not stated beside the values; settings: 30 µM

| Compound | Percent Effect [1] | Percent Effect [2] |
| --- | --- | --- |
| CCCC(=O)Nc1sc(C(=O)OCC)c(C)c1C#N | -1.82% | 7.46% |
| Cc1ccc(NC(=O)C(C)N2CCCN(c3nccs3)CC2)c(C)c1 (stereo unspecified) | -4.7% | -49.5% |
| CN1CC(=O)N(c2cccnc2)CC12CCN(C(=O)C1CCCCC1)C2 (stereo unspecified) | 6.7% | -1.32% |
| CCc1nc(CN2CCCN(C(=O)CCSC)CC2)cs1 | -2.35% | -65.7% |
| COCCN1CC[C@@H]2O[C@@H](COCC(=O)N3CCCC3)CC[C@@H]21 | -4.13% | -8.7% |
| Cc1nc(C)n(CC2CCCN(c3ncnc4ccsc34)C2)n1 (stereo unspecified) | 0.756% | 28.8% |
| CNc1cc(CNC(=O)c2ccccn2)nc(-c2ccncc2)n1 | -1.21% | 5.89% |
| Cc1ccccc1CN1CCN(CC(=O)Nc2cccnc2)CC1 | -2.08% | 17% |
| CC(C)c1nc(CC(=O)N2CCCC(n3cncn3)C2)cs1 (stereo unspecified) | -4.06% | -31% |
| COc1ncccc1C(=O)N1CC[C@H]2C[C@@H](C)O[C@@H]2C1 | -1.34% | -45% |
| CCc1ccc(CNC(=O)NC(C)CN2CCOCC2)s1 (stereo unspecified) | 1.38% | -4.66% |
| FC(F)(F)C1CCc2nnc(CNCc3ccsc3)n2C1 (stereo unspecified) | -0.0705% | 3.92% |
| COCC1c2c(cnn2C)CCN1Cc1ccc(F)cc1 (stereo unspecified) | 1.28% | -4.17% |
| Cc1nc(CNCC2CCCN2c2cccnn2)cs1 (stereo unspecified) | -0.7% | 15.4% |
| COc1cc(C(=O)N2CCCC(CNS(C)(=O)=O)C2)cc(OC)c1C (stereo unspecified) | -4.03% | 25.9% |
| CC(CN1CCCC1)C(=O)N1CCC(c2nccn2CC2CC2)CC1 (stereo unspecified) | -0.479% | -15.6% |
| O=C(c1cn(-c2cc(N3CCOCC3)ncn2)cn1)N1CCSCC1 | -0.834% | -38.5% |
| O=C([C@@H]1C[C@H]2[C@H](CCN2Cc2nccs2)O1)N1CCOCC1 | 2.29% | -22.3% |
| Cc1cc2c(=O)n3c(nc2s1)CCN(C(=O)c1ccncc1)CC3 | 0.789% | 3.16% |
| CN(Cc1nnc2n1CCC2)C(=O)Cc1ccc2c(c1)OCCO2 | 4.23% | 18.1% |
| Cc1cc(C(=O)N2CCc3nnc(N(C)C)cc3C2)c(C)n1C1CC1 | 0.451% | -0.445% |
| CC(NCc1c(C(C)C)nn(C)c1N1CCOCC1)C(N)=O (stereo unspecified) | -7.54% | -49.6% |
| O=C(Cc1ccccc1Cl)N1CCCC(n2cncn2)C1 (stereo unspecified) | -1.83% | -37.6% |
| COc1cc(C)nc(N2CCN(C(=O)CCc3cscn3)CC2)n1 | -2.13% | -10.1% |
| CN1CCN(C(=O)c2ccc(=O)n(C)c2)Cc2ccccc21 | -5.51% | -29.2% |
| CCN1CCC(c2nc3ccc(NC(C)C)cn3n2)CC1 | 2.52% | 4.27% |
| O=C(CCC1CCCC1)NCCn1nc(C2CCNC2)c2nccnc21 (stereo unspecified) | 1.74% | -35.4% |
| CCc1c(C(=O)NC2CCS(=O)(=O)C2)cnn1-c1ccc(F)cc1 (stereo unspecified) | -1.69% | 9.21% |
